Compounds with a hit are over-represented: about 2.6% of the library has one in this group of screens.
aDG glyco act: alpha-DG glycosylation activation. Pro5-aDG cells, alpha-DG glycosylation AlphaScreen (IIH6); 0% Pro5, 100% B10-LARGE cell signal. activation, % at 10 µM. actives 0.22% (n = 360,000). AID 624168;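 active means activation of at least 8% versus controls, or a plate z-score of at least 8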;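 further: Pro5 are CHO cells carrying HIG-tagged alpha-DG that lacks glycosylation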
LGR2 inh: Drosophila LGR2 receptor signaling inhibition; HEK293 LGR2, CRE-luciferase, bursicon-stimulated, 4 h; inhibition, % at 9.99 µM; actives 0.35% (n = 380,000);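 active means drop in luminescence signal, shown as inhibition above about 50% in the replicate tests, limit read from the data, passing the limit was not always enough; inconclusive means probably only some replicates passing the limit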;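 further: agonist challenge used bursicon conditioned medium at about half maximal strength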
TROY signal inh: TROY signaling inhibition | Q293 LMP1-TROYcd NF-kB luciferase reporter, 4 h | inhibition, % at 10 µM | actives 0.98% (n = 360,000) | AID 1347056;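 active means compounds whose plate-normalised and pattern-corrected inhibition of the luciferase reporter signal at the single screening dose is 50% or more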
EBV LMP1 NFkB: Epstein-Barr LMP1 NF-kappaB reporter inhibition | AID 504558 | inhibition, % at 12.5 µM | actives 0.69% (n = 350,000) | LMP1-induced NF-kappaB luciferase reporter cells, luminescence; in the data active means inhibition above about 41%; inconclusive means no clear call, values can overlap the other calls
TWEAK-Fn14 inh: inhibitors of TWEAK-Fn14 interaction signaling. TWEAK-stimulated Fn14 reporter cells, luciferase luminescence, 8 h. inhibition, % at 10 µM. actives 2% (n = 360,000); in the data active means inhibition above about 50%
HSP90 refold inh: inhibitors of HSP90 luciferase refolding in rabbit reticulocyte lysate | luciferase refolding luminescence, 3 h | inhibition, % at 5.6 µM | actives 0.91% (n = 290,000);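 active means inhibition above the screen-wide mean plus 3 SD, computed separately per campaign, cut at about 16% in these data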;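 further: inhibitors lower the luminescence because luciferase stays unfolded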
HSP90 confirm: confirmation of HSP90 inhibitors; shares compounds with HSP90 refold inh; rabbit reticulocyte lysate, luciferase refolding luminescence, 3 h; inhibition, % at 5.9 µM; actives 64% (n = 2,300); AID 1846; in the data active means inhibition above about 18%
luciferase ctr: blocks native firefly luciferase in HSP90 counter-screen; shares compounds with HSP90 refold inh; purified native firefly luciferase, luminescence; inhibition, % at 5.9 µM; actives 48% (n = 2,300);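 active means inhibition above the mean inhibition of all tested sample wells plus 3 SD, cut at about 10% in these data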
Target sequence (P08659 whole entry, looked up): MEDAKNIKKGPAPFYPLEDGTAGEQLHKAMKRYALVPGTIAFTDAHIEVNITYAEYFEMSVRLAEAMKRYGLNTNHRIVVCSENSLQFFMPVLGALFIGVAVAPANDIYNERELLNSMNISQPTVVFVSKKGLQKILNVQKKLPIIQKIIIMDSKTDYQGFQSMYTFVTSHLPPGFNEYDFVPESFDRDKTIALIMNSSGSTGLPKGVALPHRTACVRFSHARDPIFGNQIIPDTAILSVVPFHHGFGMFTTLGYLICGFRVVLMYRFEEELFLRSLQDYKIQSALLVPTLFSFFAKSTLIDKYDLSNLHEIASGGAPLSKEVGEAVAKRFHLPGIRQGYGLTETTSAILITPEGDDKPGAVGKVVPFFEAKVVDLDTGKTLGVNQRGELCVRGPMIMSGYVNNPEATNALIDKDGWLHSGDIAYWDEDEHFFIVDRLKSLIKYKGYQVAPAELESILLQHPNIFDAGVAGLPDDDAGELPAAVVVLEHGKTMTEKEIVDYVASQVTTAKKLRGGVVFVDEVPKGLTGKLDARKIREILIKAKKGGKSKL
Numbers stand for hits; - = inactive; ? = inconclusive; . = not tested or not shown; ! = a repeat was not active.

SMILES | aDG glyco act | LGR2 inh | TROY signal inh | EBV LMP1 NFkB | TWEAK-Fn14 inh | HSP90 refold inh | HSP90 confirm | luciferase ctr
CCOc1ccc(NC(=O)c2cnccn2)cc1 | - | . | - | - | - | - | . | .
Cc1ccc(-c2cn(-c3ccccc3)c(=S)[nH]2)cc1C | - | - | - | - | 68 | 19 | 27 | 15
CC1CCN(CCCCOc2ccc(C(=O)c3ccccc3)cc2)CC1 | - | . | - | - | - | - | . | .
O=C(CNC(=O)c1ccc(Cl)cc1)OCC(=O)N1CCCC1 | - | - | - | - | - | 18.7 | - | -
O=C(NC1CCCCCC1)c1c2c(nc3ccccc13)CCN(Cc1ccccc1)C2 | - | - | - | - | - | - | . | .
Cc1ccc(C(=O)N/C(=C\c2sccc2C)C(=O)NCc2ccco2)cc1 | - | . | - | - | - | 25 | - | -
Cc1noc(C)c1NC(=O)N(C)C[C@H]1OCCCC[C@H](C)Oc2ccc(NC(=O)Nc3ccc(C(F)(F)F)cc3)cc2C(=O)N([C@H](C)CO)C[C@@H]1C | . | - | . | . | . | . | . | .
O=C(c1ccc(CSc2nc3ccncc3[nH]2)cc1)N1CCCCCC1 | - | - | - | - | - | 26.8 | 50.9 | 27.1
CC(C)NC(=O)N(C)C[C@H]1OCCCC[C@H](C)Oc2ccc(N(C)C)cc2C(=O)N([C@H](C)CO)C[C@@H]1C | . | - | . | . | . | . | . | .
COc1ccc(Cl)cc1NC(=O)CCc1nc(-c2ccccc2F)no1 | - | - | - | - | - | 27 | - | -
Cc1ccc(NC(=O)c2ccc(OCC3CCCO3)cc2)nc1 (configuration not stated) | - | - | - | - | - | . | . | .
O=C(NC(=S)Nc1ccc2c(c1)OCCO2)c1ccco1 | - | . | - | - | - | 24 | 20 | -
C[C@H]1CN([C@@H](C)CO)S(=O)(=O)c2ccc(-c3cncnc3)cc2O[C@@H]1CN(C)C(=O)Cc1ccccc1 | . | - | . | . | . | . | . | .
O=C1c2ccccc2S(=O)(=O)c2cc(N3CCN(c4ccccc4)CC3)ccc21 | . | - | . | . | . | . | . | .
CN1N=C2c3ccccc3CCCC2C1c1ccc(F)cc1 (configuration not stated) | - | - | - | - | - | 18 | - | -
O=C(C[C@@H]1CC[C@@H]2[C@H](COC[C@H](O)CN2S(=O)(=O)c2ccccc2F)O1)NCc1ccccc1Cl | . | - | . | . | . | . | . | .
Cc1cccc(/C=N/NC(=O)c2ccc3c(c2)OCCO3)c1O | - | 68 | - | - | 74 | 32 | 59 | 52
COc1cc(OC)cc(C(=O)NCC(=O)OCC(=O)Nc2cc(S(C)(=O)=O)ccc2Cl)c1 | - | - | - | - | - | 26.7 | - | -
O=C(O)C1CC=CCC1C(=O)Nc1ccc2c(c1)OCCO2 (configuration not stated) | - | . | 59 | - | 79 | 38 | - | -
CCN(CC)C(=O)CSc1nc2ccc(NC(=O)CSc3nnc(COc4ccccc4C)n3C)cc2s1 | - | . | - | - | - | - | . | .
Fc1ccc(-c2nnc(NC3=NCCCCC3)o2)cc1 | - | . | 77 | 65 | 99 | 73 | 81 | 76
COc1cc(C=O)ccc1OCCCOc1ccccc1[N+](=O)[O-] | - | - | - | - | - | - | . | .
COc1cc(/C=N/Nc2nc3ccccc3o2)cc(OC)c1O | - | . | - | - | - | - | . | .
O=C1C=C(O)c2cccc(O)c2C1=O | - | . | - | - | - | . | . | .
COc1ccccc1C(=O)Nc1nc2cc3c(cc2s1)OCCO3 | - | . | - | - | - | - | . | .
SMILES | aDG glyco act | LGR2 inh | TROY signal inh | EBV LMP1 NFkB | TWEAK-Fn14 inh | HSP90 refold inh | HSP90 confirm | luciferase ctr
CCOc1ccc(OCc2cccc(C(=O)N3CCCCCC3)c2)cc1 | - | - | - | 53 | - | 28 | 56 | 52
CN(C)/C=C1/Sc2ccccc2C1=O | - | . | - | - | - | 21 | - | -
Cc1ccc(C(=O)Nc2ccc3c(c2)CCC3)cc1 | - | ? | - | - | 71 | 25 | 71 | 67
CCCOc1cccc(C(=O)Nc2ccc3c(c2)OCCO3)c1 | - | - | - | - | - | 21 | 40 | 25
Cc1noc(C)c1S(=O)(=O)N(C)C[C@@H]1OCCCC[C@H](C)Oc2ccc(NC(=O)C3CCCCC3)cc2C(=O)N([C@H](C)CO)C[C@@H]1C | . | - | . | . | . | . | . | .
CCOC(=O)c1c(S(=O)(=O)N2CCCC(C(=O)Nc3cccc(C)n3)C2)c(C)n(C)c1C (configuration not stated) | - | - | - | - | - | 21 | - | -
C/C(=C\C(=O)c1ccccc1)NNc1nc2ccccc2s1 | - | . | - | - | - | 37 | - | -
CC(C)(C)NC(=O)NC(=O)COc1ccccc1C#N | - | . | - | - | - | 17.8 | - | -
CC(C)c1ccc(N=c2c([N+](=O)[O-])nn(-c3ccc4c(c3)OCCO4)n2O)cc1 | - | - | - | - | - | - | . | .
Cc1noc(C)c1S(=O)(=O)N(C)C[C@H]1Oc2ccc(NC(=O)Nc3cccc4ccccc34)cc2CC(=O)N([C@H](C)CO)C[C@@H]1C | . | - | . | . | . | . | . | .
CN1[C@H](C(=O)Nc2ccccc2)[C@@H](CO)[C@@H]2Cn3c(ccc(-c4ccccc4)c3=O)[C@@H]21 | . | - | . | . | . | . | . | .
COc1ccc(/C=C\c2nc(=O)c3ccccc3o2)cc1 | - | - | - | - | - | 21 | 31 | 14
O=C(OCC(F)(F)F)c1cccc(COc2ccc3ccccc3c2)c1 | - | . | - | 79 | - | 25 | 93 | 22
O=C(Nc1cc(Sc2nc3ccccc3s2)cc([N+](=O)[O-])c1)c1ccccc1F | - | . | - | - | - | - | . | .
COc1ccc2c3c(n(C)c2c1)[C@H](CO)N(C(=O)Cc1ccccc1)CC31CN(C(=O)Cc2ccccc2)C1 | . | - | . | . | . | . | . | .
O=C(Nc1ccc(N2CCCCC2)cc1)c1cncc(Br)c1 | - | . | - | - | - | - | . | .
O=C(O)c1ccc(/C=C2/SC(=S)N(Cc3ccccc3)C2=O)cc1 | - | - | - | - | - | - | . | .
CCOC(=O)Nc1ccc2c(c1)N(C(=O)CCN(CC)CC)c1ccccc1CC2 | - | - | - | - | - | 26.4 | - | -
CCN1CCN(Cc2ccc(NC(=O)c3ccc(C)c(NC(=O)N4CCNC4=O)c3)cc2C(F)(F)F)CC1 | - | - | - | 47.2! | - | - | . | .
O=C(C[C@H]1C=C[C@H](NC(=O)Nc2ccc(F)cc2)[C@H](CO)O1)NCc1ccccn1 | . | - | . | . | . | . | . | .
C/C(=N\Nc1ccc2nncn2n1)c1ccccn1 | - | - | - | . | - | - | . | .
CN(C)c1ccc(-c2nc3ccccc3c(=O)[nH]2)cc1 | - | 66 | - | - | - | 34 | 68 | 53
O=C(C[C@H]1CC[C@H](NC(=O)Nc2ccc(C(F)(F)F)cc2)[C@@H](CO)O1)NCCN1CCCC1 | . | - | . | . | . | . | . | .
